Assay outcomes: PubChem BioAssay, National Center for Advancing Translational Sciences (NCATS)
Sfp PPTase inh: inhibitors of Bacillus subtilis Sfp phosphopantetheinyl transferase | 310,000 compounds, 3.5% hits | Q9F4F7 | Biochemical Sfp PPTase activity, qHTS | AID 1490 | Potency, µM, for the others: largest response in the series, negative = inhibition, hits mostly inhibitors;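 note: the enzyme is Sfp with the accession as filed and its product quenches rhodamine fluorescence; potency is the fitted concentration of half-maximal effect; 0% = enzyme reaction without inhibitor and -100% = no enzyme wells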
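With Hepes-Na pH 7.6 buffer containing 10 mM MgCl2, Sfp (15 nM) modified BHQ-2-YbbR (12.5 uM) using rhodamine-CoA (5 uM). Two reads 30 minutes apart at 525/598 nm yielded each well's rate.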
uPA surface inh: blocks generation of uPA at the cell surface; AID 540303; Potency, µM (top dose mostly 38.3 µM), inactives show at the top dose activity change, negative = inhibition, usual class: inhibitors; cell surface uPA generation assay, qHTS; 330,000 compounds, 0.31% hits; active = well fitted inhibition curve with a large enough effect; inconclusive = small, poorly fitted or top-dose-only effect; inactive = no such curve, though single readings can be large or run the other way; tested in mouse RAW 264.7 cells; note: potency is the fitted concentration of half-maximal effect; % is set by controls: 0 for no effect and ±100 for the full control effect; nearly all actives have a fitted effect of over 55% in size
ClpP mod: qHTS Assay for Activators of ClpP; ATP-dependent Clp protease proteolytic subunit (Bacillus subtilis (strain 168)), P80244; purified B. subtilis ClpP, FRET peptide cleavage, 20 min; Potency, µM (doses to about 57.5 µM), inactives show top-dose activity change, negative = active; 340,000 compounds, 1.9% hits; AID 651965, 2013; active = well fitted falling curve with a large enough effect; inconclusive = small, poorly fitted or top-dose-only effect; inactive = no such curve, though single readings can be large or run the other way; note: potency is the fitted concentration of half-maximal effect; the source files actives as falling curves though it sought activators and does not explain the sign; nearly all actives have a fitted effect of over 65% in size
Target sequence (P80244 whole entry, looked up): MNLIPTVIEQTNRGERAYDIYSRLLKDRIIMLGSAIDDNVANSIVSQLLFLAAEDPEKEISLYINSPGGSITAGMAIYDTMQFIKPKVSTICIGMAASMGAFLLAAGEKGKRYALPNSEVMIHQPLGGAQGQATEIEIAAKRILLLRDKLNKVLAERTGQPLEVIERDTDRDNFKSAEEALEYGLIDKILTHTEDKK
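FRET quenching reversal measured ClpP activation: 10 microg/mL B. subtilis ClpP at pH 8 with the FRET-FV decapeptide, read at 430 nm after 320 nm excitation. The 20-min minus 0-min signal was scaled between DMSO/no-enzyme wells and ADEP (5.8 microM final).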
TCR activator: activators of T cell receptors. primary human leukocytes, anti-CD3, IL-2 HTRF, 48 h. Potency, µM (highest dose often 9.22 µM), for the others: top-dose activation of IL-2 secretion, usual class: activators. 330,000 tested, under 10 active; note: % of control where 0% means no effect
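IL-2 release read by HTRF sandwich (Eu cryptate donor, d2 acceptor, 665 nm emission) after 48 hr exposure of primary human leukocytes to compound together with anti-CD3 beads in the absence of co-stimulatory signals.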
The depositor's hits bear a star; ? = inconclusive; nt = no result given; [ ] = another dose, or the depositor's remark. Rows were chosen to be rich in hits. Some 4.2% of all compounds tested hit in one or more screens of this group. Unless noted, calls come from the whole dose curve; as a rule, active = well fitted curve in the direction sought with a large enough effect; inconclusive = small, poorly fitted or top-dose-only effect, or another doubt; inactive = no such curve, though single readings can be large; an effect the other way counts as inactive or inconclusive.

SMILES | Sfp PPTase inh | uPA surface inh | ClpP mod | TCR activator
CCCCOCCO | nt | 0.3% | nt | 4.1%
Cc1oc2ncn(C)c(=O)c2c1C(=O)NCCCN1CCCC(C)C1 (stereo not drawn) | nt | nt | -2.3% | nt
CC(C)(C)n1nnnc1C(c1cccs1)N(Cc1ccccc1)Cc1ccco1 (stereo not drawn) | 12.8% | -11.1% | 0.4% | -86.8%
CN1CCN(CCCNC(=O)c2ccc(CSCc3cccc(Cl)c3)o2)CC1 | 6.3% | -9.7% | 14.1µM* | 2.8%
CCOC(=O)c1sc(NC(=O)CSc2n[nH]c(-c3ccccc3)n2)c(C#N)c1C | 7.08µM* | 2.2% | 124.7% | 0.1%
C=CCNC(=O)c1c(N)n(-c2cccc(S(N)(=O)=O)c2)c2nc3ccccc3nc12 | -9.7% | -2.9% | 14.1µM* | -0.4%
O=C(Nc1ccc2c(c1)nc1n2CCN(C2CCCCC2)C1)c1ccco1 | 79.4µM* | -10.2% | -11.0% | -1.4%
CN=C1C([N+](=O)[O-])=CC=C2C1=NC1(CCCCC1)N2O | 8.91µM* | -4.0% | -0.6% | 2.2%[46.1 µM]
COc1ccccc1NS(=O)(=O)c1cccc(NC(=O)c2cncc(Br)c2)c1 | nt | 1.5% | nt | -4.6%
Cc1cc(Br)ccc1NC(=O)CN(C)C(=O)CSC(=S)N1CCCC1 | nt | -0.1% | 3.16µM* | 7.6%
CC(=O)C(Sc1nn(C)c(=S)s1)C(=O)Nc1ccccc1 (stereo not drawn) | 39.8µM* | -8.5% | -1.1% | 0.8%
Oc1cccc(C=NNc2ccccn2)c1 | nt | 4.9% | 1.2% | -8.7%
Cc1cc(NC(=O)CSc2nc(-c3ccco3)cc(C(F)(F)F)n2)no1 | -7.0% | -9.8% | 25.1µM* | 2.2%
CCOC(=O)c1oc2c(C)c(O)ccc2c(=O)c1-c1nncn1-c1ccccc1 | 12.8% | nt | -1.6% | 7.8%
CCCN(CC(=O)Nc1ccccc1C)C(=O)c1cn2ccccc2n1 | nt | 4.5% | 31.6µM* | -4.2%
Cc1ccc(S(=O)(=O)/C=C/C#N)cc1 | 2.82µM* | nt | nt | nt
O=C(Nc1c(C(=O)c2ccccc2)oc2ccccc12)c1cc(=O)c2ccccc2o1 | nt | nt | -1.7% | nt
Cc1cccc(C)c1NC(=O)Cn1c(=O)n(CCCS(=O)(=O)C2CCCCC2)c(=O)c2ccccc21 | nt | nt | -1.8% | nt
CN1CC(=O)N(CC(=O)Nc2ccc(OCc3ccccc3)cc2)C1=O | nt | -0.6% | -4.1% | -9.8%
Cc1nn2c(C)c(C(=O)NCc3ccc(OC(C)C)cc3)cnc2c1-c1ccc(F)cc1 | nt | nt | -1.8% | nt
Cc1cccc(CSc2ccc(-c3ccco3)nn2)c1 | ? | 4.1% | -5.8% | -4.1%[46.1 µM]
CC1CCc2c(sc(NC(=O)Cc3ccccc3)c2C(=O)Nc2ccc(Cl)cc2)C1 (stereo not drawn) | nt | nt | -18.4% | nt
O=C(O)COc1ccccc1C(Nc1ccccn1)c1cc(Cl)c2cccnc2c1O (stereo not drawn) | -93.9% | 6.1% | 2.6% | 0.6%[46.1 µM]
CCOc1ccc(NC(=O)Nc2cccn(Cc3ccccc3)c2=O)cc1 | 15.2% | nt | 28.2µM* | 1.3%
C=CCN1c2ccccc2[C@]23C[C@@H](C(=O)OC)N(C(=O)OCC)C2=NC(C(=O)OC)=C(C(=O)OC)[C@H]13 | 16.7% | -27.0% | 0.4% | -0.5%
CCCC[C@]12Cc3ccccc3[C@H](O1)C1=C(O2)C(=O)c2ccccc2C1=O | 12.2% | nt | nt | nt
CN(C)CCNC(=O)/C(=C/c1ccc(-c2ccc(Cl)cc2)o1)NC(=O)c1ccccc1 | -30.9% | 7.1% | 15.8µM* | 3.7%[46.1 µM]
CSCC[C@H](NC(=O)[C@H](CO)NC(=O)[C@H](Cc1ccc(O)cc1)NC(=O)[C@@H](N)CO)C(=O)N[C@@H](CCC(=O)O)C(=O)N[C@@H](Cc1cnc[nH]1)C(=O)N[C@@H](Cc1ccccc1)C(=O)N[C@@H](CCCNC(=N)N)C(=O)N[C@@H](Cc1c[nH]c2ccccc12)C(=O)NCC(=O)N[C@@H](CCCCN)C(=O)N1CCC[C@H]1C(=O)N[C@H](C(=O)NCC(=O)N[C@@H](CCCCN)C(=O)N[C@@H](CCCCN)C(=O)N[C@@H](CCCNC(=N)N)C(=O)N[C@@H](CCCNC(=N)N)C(=O)N1CCC[C@H]1C(=O)N[C@H](C(=O)N[C@@H](CCCCN)C(=O)N[C@H](C(=O)N[C@@H](Cc1ccc(O)cc1)C(=O)N1CCC[C@H]1C(=O)N[C@@H](CC(N)=O)C(=O)NCC(=O)N[C@@H](C)C(=O)N[C@@H](CCC(=O)O)C(=O)N[C@@H](CC(=O)O)C(=O)N[C@@H](CCC(=O)O)C(=O)N[C@@H](CO)C(=O)N[C@@H](C)C(=O)N[C@@H](CCC(=O)O)C(=O)N[C@@H](C)C(=O)N[C@@H](Cc1ccccc1)C(=O)N1CCC[C@H]1C(=O)N[C@@H](CC(C)C)C(=O)N[C@@H](CCC(=O)O)C(=O)N[C@@H](Cc1ccccc1)C(=O)O)C(C)C)C(C)C)C(C)C | -8.2% | nt | nt | nt
COC(=O)c1cc2c(ccn2-c2ccc(F)cc2)n1Cc1ccc(C#N)cc1 | ? | 1.8% | 1.3% | 3.8%[46.1 µM]
